Measurements reported in PubChem BioAssay (NCI).
Compounds without any hit were thinned out: in the full panel of roughly 79,000, 15% have a hit. A number with no mark means an inactive call. Active and inactive are the calls of the source. Cut-off read from the data, not from the text of the source: active = growth inhibition above about 70%; inactive = the rest.

What was measured:
[1] = NCI Yeast Anticancer Drug Screen. Data for the rad50 strain (AID 155);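 note: 0% = growth of vehicle-only cultures of the same strain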; settings: S. cerevisiae rad50 strain growth inhibition, active compounds read high
Summary of the method: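 DNA repair mutant yeast, compound exposure, growth read-out; inhibition is taken relative to vehicle.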

[2] = NCI Yeast Anticancer Drug Screen. Data for the mec2-1 strain (AID 157); settings: S. cerevisiae mec2-1 strain, active compounds read high
Summary of the method: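 Using mec2-1 yeast: add compound, measure growth, express inhibition versus vehicle-treated cultures.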

[3] = NCI Yeast Anticancer Drug Screen. Data for the sgs1 mgt1 strain (AID 161);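 note: 0% = growth of cultures given vehicle only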; settings: S. cerevisiae sgs1 mgt1 strain, active compounds read high
Summary of the method: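 Percent growth inhibition was derived by comparing compound-exposed mutant yeast with vehicle-exposed cultures. The strain carries alterations in DNA damage repair.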

[4] = NCI Yeast Anticancer Drug Screen. Data for the cln2 rad14 strain (AID 165);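 note: 0% = growth equal to vehicle treated cultures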; settings: S. cerevisiae cln2 rad14 strain, active compounds read high
Summary of the method: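 Yeast strain cln2 rad14, bearing defects in cell cycle control and DNA repair, serves as the test system; values reflect growth inhibition compared with vehicle.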

[5] = NCI Yeast Anticancer Drug Screen. Data for the bub3 strain (AID 167); settings: S. cerevisiae bub3 mutant strain, active compounds read high
Summary of the method: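 In this screen, a yeast mutant lacking normal mitotic checkpoint function is challenged with compound. Relative growth versus vehicle gives the inhibition value.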

[6] = NCI Yeast Anticancer Drug Screen. Data for the mlh1 rad18 strain (AID 175); settings: S. cerevisiae mlh1 rad18 strain growth inhibition, active compounds read high
Summary of the method: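 Steps: expose repair-defective yeast to compound; measure growth; express inhibition against vehicle-treated controls.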

[7] = at 5.0 µM (retest, dose inferred, filed as 0.5)
[8] = at 50.0 µM (retest, dose inferred, filed as 5.0)

Row | SMILES | growth inhibition [1, 7] | growth inhibition [1, 8] | growth inhibition ([1]; at 50.0 µM) | growth inhibition [2, 7] | growth inhibition [2, 8] | growth inhibition ([2]; at 50.0 µM) | growth inhibition [3, 7] | growth inhibition [3, 8] | growth inhibition ([3]; at 50.0 µM) | growth inhibition [4, 7] | growth inhibition [4, 8] | growth inhibition ([4]; at 50.0 µM) | growth inhibition [5, 7] | growth inhibition [5, 8] | growth inhibition ([5]; at 50.0 µM) | growth inhibition [6, 7] | growth inhibition [6, 8] | growth inhibition ([6]; at 50.0 µM)
1 | CC(=O)N1CCCC2=C1CCCCCCCCCC2 | -7% | 4% | 49.4% | -6% | -5% | 27.9% | -3% | 1% | 70.6% (active) | 3% | -9% | 22.9% | -12% | -21% | 29.2% | -6% | -2% | 13.8%
2 | CC1CCN(c2cc(-c3cc4ccccc4o3)oc(=O)c2C#N)CC1 | 7% | 1% | 66.5% | 2% | 3% | 56.7% | 3% | 0% | 68.5% | 7% | -1% | 33.1% | 2% | -1% | 39.9% | -5% | 3% | 74.7% (active)
3 | Cc1nc(N)nc(-c2ccccc2)c1N=Nc1ccc(Cl)cc1 | -2% | 61% | 54.9% | 17% | 73% (active) | 29.1% | 1% | 74% (active) | 23.9% | -7% | 56% | 51.3% | -1% | 86% (active) | 88.2% (active) | -13% | 89% (active) | 81.7% (active)
4 | Cc1ccc2c(c1)C(O)(c1ccccc1)CCS2 (configuration not stated) | 87% (active) | 95% (active) | 90.2% (active) | 58% | 97% (active) | 77.2% (active) | 86% (active) | 97% (active) | 91.8% (active) | 16% | 96% (active) | 71.2% (active) | 46% | 96% (active) | 86.8% (active) | 66% | 94% (active) | 94.3% (active)
5 | O=[N+]([O-])c1ccc(Sc2ccsc2)c([N+](=O)[O-])c1 | 4% | 79% (active) | 46.5% | 14% | 87% (active) | 34.5% | 21% | 93% (active) | 48.5% | 4% | 61% | 31.8% | 11% | 86% (active) | 41.5% | 45% | 96% (active) | 78.8% (active)
6 | CCOC(=O)CC1=NC(=Nc2ccc(Cl)c(Cl)c2)SC1 | 0% | 95% (active) | 96.2% (active) | -3% | 98% (active) | 99% (active) | 0% | 98% (active) | 99.1% (active) | -5% | 94% (active) | 96.6% (active) | 4% | 98% (active) | 97.7% (active) | -2% | 98% (active) | 98.3% (active)
7 | Clc1cc2ccccc2c2ccccc12 | 0% | 62% | 84.6% (active) | -3% | 21% | 10.8% | -3% | 32% | 75.2% (active) | -3% | 6% | -51.7% | -2% | 64% | 77.3% (active) | -1% | 84% (active) | 93.2% (active)
8 | CCOc1ccc2c(c1)[n+]([O-])c(-c1ccc([N+](=O)[O-])cc1)c(N)[n+]2[O-] | 22% | 82% (active) | 95% (active) | 41% | 90% (active) | 80.5% (active) | 38% | 96% (active) | 96% (active) | 21% | 76% (active) | 94.3% (active) | 65% | 94% (active) | 96% (active) | 56% | 93% (active) | 97.4% (active)
9 | CCCC(=O)Oc1c(Br)cc(Br)cc1Br | -1% | 17% | 21.6% | -4% | 7% | 21.3% | -4% | 7% | 19.1% | -6% | -19% | 44.9% | 1% | 19% | 45.5% | -1% | 12% | 20.6%
10 | CC(C)Cn1cnc2c(SCc3ccc(Cl)cc3Cl)nc(N)nc21 | 0% | 46% | 36.7% | -1% | 38% | 29.9% | 20% | 45% | 90.8% (active) | -15% | 44% | 41.2% | 4% | 32% | 38.7% | -3% | 66% | 66.8%
11 | C(=N\NC1=NCCN1)/c1cccc2cc3ccncc3nc12 | 8% | 66% | 86.5% (active) | 7% | 60% | 91% (active) | -4% | 63% | 83.8% (active) | -6% | 53% | 88% (active) | -12% | 27% | 87.7% (active) | -9% | 53% | 82.5% (active)
12 | O=C1c2ccccc2/C=C\C(c2ccccc2)=N/N1c1ccccc1Cl | 7% | 52% | 84.8% (active) | 0% | 69% | 83.5% (active) | 9% | 81% (active) | 83.8% (active) | -2% | 37% | 60.2% | -4% | 52% | 85.2% (active) | 7% | 48% | 84.7% (active)
13 | CCOC(=O)C1=C(C)NC(C)=C(C(=O)OCC)C1c1ccc([N+](=O)[O-])s1 | 61% | 98% (active) | 91.3% (active) | 35% | 98% (active) | 93.2% (active) | 49% | 95% (active) | 93.2% (active) | 29% | 77% (active) | 91.7% (active) | 40% | 83% (active) | 93.2% (active) | 65% | 98% (active) | 91.6% (active)
14 | CC(=O)Oc1ccccc1C(=O)/C=C/c1ccccc1 | 3% | 82% (active) | -11.2% | 7% | 89% (active) | 17.4% | 4% | 93% (active) | 11.6% | 0% | 40% | -17.3% | -1% | 90% (active) | 61% | -1% | 98% (active) | 9.75%
15 | CNC(=O)OCc1c(COC(=O)NC)c2n(c1C)-c1ccccc1CCC2 | 23% | 35% | 85.8% (active) | 11% | 70% (active) | 89.6% (active) | 38% | 75% (active) | 90% (active) | 38% | 56% | 88.9% (active) | 50% | 77% (active) | 87.5% (active) | 15% | 43% | 87.6% (active)
16 | c1ccc2c(c1)oc1cc3ccncc3cc12 | 43% | 96% (active) | 96.8% (active) | 11% | 86% (active) | 86.3% (active) | 3% | 83% (active) | 94.8% (active) | 9% | 89% (active) | 92% (active) | 24% | 94% (active) | 96% (active) | 14% | 92% (active) | 95.2% (active)
17 | O=[N+]([O-])/C(C=Nc1ccccc1)=C/Nc1ccccc1 | -17% | 51% | 71.5% (active) | -10% | 33% | 67.3% | 2% | 46% | 83.5% (active) | -6% | 48% | 37.5% | 16% | 73% (active) | 31.6% | -15% | 83% (active) | 76.6% (active)
18 | CCC12C=CCN3CCC4(c5cc(C(c6ccccn6)c6cc7ccccc7n6C)c(OC)cc5N(C)C4C(O)(C(=O)OC)C1OC(C)=O)C32 (configuration not stated) | 4% | 0% | 68.3% | 46% | 0% | 81.5% (active) | -1% | 2% | 49.6% | -2% | -5% | 83.3% (active) | -2% | -3% | 65% | 3% | 11% | 94.7% (active)
19 | CCCNC(=O)N(CC(C)(C)C)S(=O)(=O)c1ccc(Cl)cc1 | -4% | -10% | 71.1% (active) | -2% | -10% | 93.1% (active) | -2% | 0% | 68.3% | -4% | -17% | 86.8% (active) | 7% | 27% | 99.5% (active) | -5% | -97% | 36.2%
